A selection: hits, their analogues and other compounds. The true share with any hit is near 2.2%.
EBV LMP1 NFkB: inhibitors of Epstein-Barr LMP1-induced NF-kappaB reporter. LMP1-induced NF-kappaB luciferase reporter cells, luminescence. inhibition, % at 12.5 µM. hit rate 0.69% among 350,000; in the data active = inhibition above about 41%;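 note: 0% = neutral control wells and 100% = reference inhibitor control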
Shn3 inh set2: Schnurri-3 reporter inhibition in Clone20 osteoblasts | hit rate 0.52% among 360,000 | Clone20 osteoblast Shn3 3'UTR firefly luciferase, 24 h | AID 588674 | inhibition, % at 12.5 µM;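 active = mean inhibition of at least 75% with every replicate also reaching 75%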;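 note: 0% = median of neutral control wells and 100% = pilot-screen positive control compound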
EWS-Fli inh: blocks EWS/Fli oncoprotein-driven transcription | hit rate 0.67% among 350,000 | inhibition, % at 12.6 µM | A673 NR0B1-luciferase reporter, viability-normalised;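 active = mean inhibition of at least 50% after viability correction, with every replicate also passing that limit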;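 note: firefly luciferase signal divided by Alamar Blue viability fluorescence both relative to DMSO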
LGR2 antag: blocks bursicon-induced cAMP signaling via Drosophila LGR2. hit rate 0.35% among 380,000. AID 720647. inhibition, % at 9.99 µM. HEK293 LGR2, CRE-luciferase, bursicon-stimulated, 4 h;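 active = drop in luminescence signal, shown as inhibition above about 50% in the replicate tests, limit read from the data, passing the limit was not always enough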;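 note: agonist challenge used bursicon conditioned medium at about half maximal strength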
TRPM1 prom inh: MITF TRPM1 promoter inhibition in SK-MEL-5 cells. SK-MEL-5 TRPM1 promoter luciferase, 24 h. inhibition, % at 12.5 µM. hit rate 0.83% among 330,000. AID 488899;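 active = mean inhibition across replicates of 60% or more, whatever share of single replicates reaches that level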
PAX8 inh HTS: lowers PAX8-driven luciferase in RMG-I cells. RMG-I TPO-luciferase reporter, SteadyGlo, 24 h. inhibition, % at 12.6 µM. hit rate 1.2% among 360,000;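 active = mean replicate inhibition at least 60% with every replicate also reaching 60%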;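 note: luciferase light reporting Pax8 driven TPO promoter activity; plate controls were median of neutral control wells for no effect and mitoxantrone controls for full effect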
Active calls of the source: *; / = no result given.

SMILES	EBV LMP1 NFkB	Shn3 inh set2	EWS-Fli inh	LGR2 antag	TRPM1 prom inh	PAX8 inh HTS
COc1ccccc1-c1ccc2c(c1)[C@H]1[C@H](CCN1C(=O)C1CCCCC1)[C@@H](CO)N2	/	/	9	-6	/	90*
Cc1ccc(S(=O)(=O)N2CCCCC2)cc1NC(=O)Cn1cnnn1	-2	0	0	-3	-12	1
CC(Oc1ccccc1)C(=O)Nc1nc(-c2ccccn2)cs1 (configuration not stated)	22	77	23	13	62*	57
CCOC(=O)CCCC(=O)Nc1ncnc2c1C(c1ccccc1)c1c(ccc3ccccc13)O2 (configuration not stated)	-10	30	5	26	-2	20
c1ccc2sc(Sc3ncnc4sccc34)nc2c1	7	-13	-24	-26	-6	47
COc1ccc(S(=O)(=O)N[C@@H]2C=C[C@H](CC(=O)N3CCC(Cc4ccccc4)CC3)O[C@@H]2CO)cc1	/	/	13	21	/	16
C[C@@H]1CN([C@@H](C)CO)C(=O)c2cc(-c3ccccc3F)cnc2O[C@H]1CN(C)C(=O)c1ccccn1	/	/	-6	-8	/	/
COc1cccc2c1C(=O)c1c(O)c3c(c(O)c1C2=O)C[C@@](O)(C(=O)CO)C[C@@H]3O[C@H]1C[C@H](N)[C@@H](O)[C@H](C)O1	76*	83	/	/	83*	/
COc1cc2ccccc2cc1C(=O)N/N=C/c1cccs1	24	13	58*	-16	/	41
C[C@H](CO)N1C[C@H](C)[C@H](CN(C)C(=O)c2ccccn2)Oc2ncc(C#Cc3ccccn3)cc2C1=O	/	/	4	-19	/	/
O=C(C[C@H]1C[C@H]2c3cc(NS(=O)(=O)c4ccc(F)cc4)ccc3O[C@H]2[C@H](CO)O1)NCc1ccc(-c2ccccc2)cc1	/	/	31	30	/	84*
O=[N+]([O-])c1ccc(N=Cc2ccc(Br)c([N+](=O)[O-])c2)cc1	-14	-11	19	-9	3	-4
Cc1ccnn1CC(=O)N/N=C/c1ccc([N+](=O)[O-])s1	2	3	32	/	55	36
CN(C)CCCn1c(SCC(=O)Nc2nc(-c3cccc(Br)c3)cs2)nc2ccccc2c1=O	-17	-53	-25	-19	63*	-19
COc1ccc(N2C3=C(CC4=C2CCCC4=O)C(=O)CCC3)cc1	1	12	/	/	-2	14
Cc1ccc(S(=O)(=O)N2[C@H](c3cccc(Cl)c3)CC(=O)[C@@H]3CN(S(=O)(=O)c4ccccc4C)[C@H](c4ccc(Cl)cc4)C[C@@H]32)cc1	-24	89*	-3	22	/	32
CN(C)C(=O)c1ccc(-c2ccccc2[C@@H]2[C@H](C#N)N(C(=O)C3CCCC3)[C@H]2CO)cc1	/	/	-18	3	/	/
S=C1Cc2ccccc2N1	-8	27	66*	24	91*	106*
CS(=O)(=O)N1CCN(c2ccc(NC(=O)c3ccc([N+](=O)[O-])o3)cc2)CC1	-53	97*	43	10	75*	71*
COc1ccc(-c2cc(C(=O)N3CCCCCC3)no2)cc1	-15	-11	-65	8	-36	-186
O=C(CCCN1C(=O)/C(=C/c2ccccc2Cl)SC1=S)Nc1cccnc1	58*	19	/	10	5	81*
CCN(Cc1ccc2c(c1)OCO2)C(=O)/C=C/c1cccc(Br)c1	-5	-6	0	-10	-10	-16
CCC(=O)N(C1=C(NC)C(=O)c2ccccc2C1=O)C(C)C	0	-18	-6	-6	35	74*
COc1ccccc1-c1nc(-c2ccccn2)no1	62*	7	73*	78*	45	49
COc1ccc(C(=O)Nc2ccc(NC(=O)c3cccc(OC)c3)cn2)cc1	5	3	4	-28	-2	-69
C[C@@H]1CCCCO[C@@H](CN(C)Cc2ccncc2)[C@@H](C)CN([C@H](C)CO)C(=O)c2cc(NC(=O)NC3CCCCC3)ccc2O1	/	/	1	-6	/	7
COc1ccc(NC(=O)C(=O)NCCC2CCCCN2S(=O)(=O)c2cccs2)cc1 (configuration not stated)	-9	38	58*	1	37	35
Cc1cc(/C(N)=N/OC(=O)c2ccccc2Cl)no1	24	-19	17	84*	-32	-34

Screening results from PubChem.
